From PubChem BioAssay
Active and inactive are the calls of the source.

Columns and labels:
[1] = system: Human papillomavirus type 1a protein E7 (residues 44-93); experiment: HPV1a E7 fragment binders on microarrays, primary screen, biochemical, small-molecule microarray, residues 44-93, 635 nm fluorescence (AID 1108); conditions: small-molecule microarray binding, fluorescence 635 nm; higher = more signal;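 further: E7 fragment applied at 1 µg/mL in TBST for 1 h at 4 C; score combines spot fluorescence with its signal to noise ratio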
[2] = modulators of HCV replicon luciferase signal, primary screen, HCV replication inhibitor project, Huh7 cells, luciferase reporter (AID 1109); conditions: 48 h, higher = more signal;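 further: huh7 hepatoma cells harbouring a luciferase neomycin HCV replicon reporter; luciferase luminescence as measure of HCV replicon replication; test concentration not given here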
[3] = target: Left-right determination factor 2 (Homo sapiens) (UniProt O00292); experiment: LEFTY2 binders on small-molecule microarrays, primary screen, biochemical, small-molecule microarray, 635 nm fluorescence scan (AID 1110); conditions: LEFTY2 binding, higher = more signal
Sequence of Left-right determination factor 2 (Homo sapiens) (O00292 whole entry, looked up): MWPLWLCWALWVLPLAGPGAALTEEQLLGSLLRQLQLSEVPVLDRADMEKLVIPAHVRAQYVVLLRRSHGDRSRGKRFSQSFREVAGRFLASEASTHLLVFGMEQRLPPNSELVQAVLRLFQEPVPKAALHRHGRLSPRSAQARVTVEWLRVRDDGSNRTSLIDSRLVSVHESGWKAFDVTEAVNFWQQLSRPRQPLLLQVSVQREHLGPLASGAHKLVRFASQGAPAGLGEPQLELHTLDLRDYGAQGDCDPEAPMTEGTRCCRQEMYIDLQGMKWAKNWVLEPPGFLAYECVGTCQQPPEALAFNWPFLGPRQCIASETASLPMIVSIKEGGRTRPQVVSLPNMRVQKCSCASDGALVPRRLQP

[4] = target: Calmodulin-1 (Homo sapiens) (UniProt P0DP23); experiment: CALM1 binders on microarrays, EGTA buffer, profiling panel, biochemical, small-molecule microarray, Cy5-labelled CALM1 (AID 1111); conditions: Cy5-CALM1 binding fluorescence, higher = more signal;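 further: labelled calmodulin applied in Tris saline Tween buffer holding calcium plus EGTA and DTT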
[5] = target: Calmodulin-1 (Homo sapiens) (UniProt P0DP23); experiment: calcium-bound CALM1 binders on microarrays, profiling panel, artefact control for SMM control-protein annotation, biochemical, small-molecule microarray, Cy5-labelled CALM1, plus calcium (AID 1112); conditions: Cy5-CALM1 binding fluorescence, higher = more signal;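 further: score merges spot fluorescence with signal to noise from triplicate slides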
[6] = small-molecule microarray binders of probe aWnt5a, primary screen, biochemical, biotinylated probe, 635/667 nm fluorescence (AID 1113); conditions: higher = more signal;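 further: score merges 667 nm fluorescence intensity with signal-to-noise per printed feature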
[7] = small-molecule microarray binders of probe aShh, primary screen, biochemical, biotinylated probe, 635/667 nm fluorescence (AID 1114); conditions: higher = more signal;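 further: probe is biotin-labelled aShh protein from a stem cell growth factor screen; measures binding of labelled protein to compounds printed on the slide; score merges feature fluorescence at 667 nm with signal-to-noise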
[8] = small-molecule microarray binders of probe aNog, primary screen, biochemical, biotinylated probe, 635/667 nm fluorescence (AID 1115); conditions: higher = more signal;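 further: probe is biotinylated aNog protein used at 0.15 µg/mL for 1 h at 4 C; z-score combines 667 nm fluorescence of each spot with its signal to noise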
[9] = target: Torsin-1A-interacting protein 1 (Homo sapiens) (UniProt Q5JTV8); experiment: LAP1 binders from COS7 cell lysate, primary screen, small-molecule microarray, 635/667 nm fluorescence (AID 1116); conditions: COS7-hLAP1 lysate binding, 635 nm fluorescence, higher = more signal
Sequence of Torsin-1A-interacting protein 1 (Homo sapiens) (Q5JTV8 whole entry, looked up): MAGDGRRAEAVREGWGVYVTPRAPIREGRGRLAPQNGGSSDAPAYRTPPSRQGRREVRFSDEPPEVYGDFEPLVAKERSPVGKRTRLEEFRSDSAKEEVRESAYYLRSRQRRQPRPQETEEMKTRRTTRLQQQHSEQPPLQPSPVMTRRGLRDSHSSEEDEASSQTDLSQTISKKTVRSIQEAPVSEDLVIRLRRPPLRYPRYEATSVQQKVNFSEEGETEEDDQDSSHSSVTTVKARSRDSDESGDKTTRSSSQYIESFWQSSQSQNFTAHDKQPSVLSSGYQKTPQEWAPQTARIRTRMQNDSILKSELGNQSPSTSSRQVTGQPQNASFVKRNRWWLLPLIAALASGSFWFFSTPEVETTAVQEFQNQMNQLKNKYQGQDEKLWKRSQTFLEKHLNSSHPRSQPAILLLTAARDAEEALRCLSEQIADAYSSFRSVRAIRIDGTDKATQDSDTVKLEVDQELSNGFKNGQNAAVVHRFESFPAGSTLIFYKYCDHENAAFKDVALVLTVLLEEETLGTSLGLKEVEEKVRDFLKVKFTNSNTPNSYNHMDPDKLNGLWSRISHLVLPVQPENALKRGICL

[10] = target: Alpha-bungarotoxin (Bungarus multicinctus) (UniProt P60615); experiment: alpha-bungarotoxin binders on microarray, profiling panel, artefact control for SMM control protein annotation, biochemical, small-molecule microarray, Alexa647 label, 635/667 nm fluorescence (AID 1117); conditions: alpha-BTX-A647 binding fluorescence, higher = more signal
Sequence of Alpha-bungarotoxin (Bungarus multicinctus) (P60615 whole entry, looked up): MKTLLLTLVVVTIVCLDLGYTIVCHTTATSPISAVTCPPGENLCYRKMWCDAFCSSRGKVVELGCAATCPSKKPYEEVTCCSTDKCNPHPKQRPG

[11] = target: Albumin (Bos taurus) (UniProt P02769); experiment: bovine serum albumin binders on microarray, profiling panel, artefact control for SMM control protein annotation, biochemical, small-molecule microarray, Alexa647 label, 635/667 nm fluorescence (AID 1118); conditions: BSA-A647 binding, fluorescence 635 nm, higher = more signal;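 further: score merges 667 nm emission intensity and signal-to-noise per printed compound spot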
Sequence of Albumin (Bos taurus) (P02769 whole entry, looked up): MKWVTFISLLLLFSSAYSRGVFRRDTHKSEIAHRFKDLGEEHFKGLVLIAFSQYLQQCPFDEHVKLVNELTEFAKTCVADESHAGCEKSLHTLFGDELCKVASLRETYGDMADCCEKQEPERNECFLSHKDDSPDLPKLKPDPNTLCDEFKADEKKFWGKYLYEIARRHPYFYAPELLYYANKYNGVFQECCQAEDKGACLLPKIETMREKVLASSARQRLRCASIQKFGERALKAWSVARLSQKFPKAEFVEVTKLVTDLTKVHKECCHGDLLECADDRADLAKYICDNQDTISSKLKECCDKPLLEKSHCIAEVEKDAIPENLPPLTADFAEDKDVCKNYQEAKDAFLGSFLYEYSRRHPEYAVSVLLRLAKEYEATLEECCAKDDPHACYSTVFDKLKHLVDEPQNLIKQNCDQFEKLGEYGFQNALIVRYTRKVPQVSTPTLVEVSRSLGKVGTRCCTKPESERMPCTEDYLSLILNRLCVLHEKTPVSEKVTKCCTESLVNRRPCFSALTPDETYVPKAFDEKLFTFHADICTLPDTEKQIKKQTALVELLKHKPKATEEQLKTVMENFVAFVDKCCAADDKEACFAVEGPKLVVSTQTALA

[12] = small-molecule microarray binders of probe aXIP, primary screen, biochemical, NeuroSMM set, 635/667 nm fluorescence (AID 1119); conditions: higher = more signal, called active from +8 up or from −8 down;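 further: probe is the protein aXip251-270 applied at 1 µg/mL to compound-printed slides; binding of probe to printed compounds measured as 667 nm fluorescence plus signal to noise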
[13] = small-molecule binders of probe aNOTCH3, primary screen, biochemical, small-molecule microarray, 635/667 nm fluorescence (AID 1120); conditions: higher = more signal;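 further: probe is a biotin-tagged antibody raised against NOTCH3 rather than NOTCH3 protein; score merges spot fluorescence near 667 nm with spot signal to noise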
[14] = small-molecule binders of probe aNOTCH2, primary screen, biochemical, small-molecule microarray, 635/667 nm fluorescence (AID 1121); conditions: higher = more signal;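 further: score merges feature fluorescence read at 667 nm with its signal to noise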
[15] = target: Carbonic anhydrase 2 (Homo sapiens) (UniProt P00918); experiment: CAII small-molecule binders, profiling panel, biochemical, small-molecule microarray, Alexa647-labelled CAII (AID 1122); conditions: CAII-A647 binding fluorescence, higher = more signal
[16] = COS7 lysate on small-molecule microarray, probe aHis, 635 nm (AID 1123); conditions: COS7 cell lysate, fluorescence, higher = more signal;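 further: z-score combines 667nm fluorescence intensity with signal-to-noise per printed compound spot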
[17] = compound binding in COS7 lysate, probe aLAP1, primary screen, cell lysate, small-molecule microarray (AID 1124); conditions: probe aLAP1, fluorescence, higher = more signal;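 further: lysate comes from COS7 cells expressing LAP1 and is applied at 0.3 µg/mL; score merges spot fluorescence near 667 nm with signal-to-noise over triplicate slides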
[18] = system: Sam68 (KHDRBS1); experiment: Sam68 small-molecule binders, primary screen, biochemical, small-molecule microarray, 635 nm fluorescence (AID 1125); conditions: small-molecule microarray binding, higher = more signal;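 further: score merges 667 nm channel intensity with signal to noise over triplicate slides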
[19] = system: Chordin-like protein 2 (CHRDL2); experiment: CHRDL2 small-molecule binders, primary screen, biochemical, small-molecule microarray, 635 nm fluorescence (AID 1126); conditions: small-molecule microarray binding, fluorescence 635 nm; higher = more signal;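 further: printed compound slides probed with Chrdl2 protein at 4 µg/mL for 1 h at 4 C; score merges 667 nm emission intensity with signal to noise over three replicate slides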
[20] = target: Concanavalin-A (Canavalia ensiformis) (UniProt P02866); experiment: ConA small-molecule binders, primary screen, artefact control for SMM control protein annotation, biochemical, small-molecule microarray, Alexa647 label, 635 nm (AID 1127); conditions: ConA-A647 binding fluorescence, higher = more signal;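 further: z combines 667 nm emission intensity with signal-to-noise across three replicate slides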
Sequence of Concanavalin-A (Canavalia ensiformis) (P02866 whole entry, looked up): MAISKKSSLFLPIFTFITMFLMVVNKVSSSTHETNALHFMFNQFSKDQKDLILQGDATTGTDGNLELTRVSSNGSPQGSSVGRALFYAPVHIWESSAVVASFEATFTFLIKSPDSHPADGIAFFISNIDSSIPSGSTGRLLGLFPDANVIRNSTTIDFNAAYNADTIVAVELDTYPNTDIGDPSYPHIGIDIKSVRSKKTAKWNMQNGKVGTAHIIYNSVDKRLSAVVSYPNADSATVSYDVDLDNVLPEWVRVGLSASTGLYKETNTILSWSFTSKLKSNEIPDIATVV

Structure (SMILES): CCN(CC)c1ccc(N2CC=CC34O[C@@H]5C=CCOC(=O)[C@@H]5[C@H]3C(=O)N(CCCO)[C@@H]4C2=O)cc1 (stereo not given in full)
- composite z-score [1]: 0.295
- z-score [2]: -0.427
- composite z-score [3]: -0.934
- composite z-score [4]: -1
- composite z-score [5]: 0.319
- composite z-score [6]: -0.124
- composite z-score [7]: 0.258
- composite z-score [8]: 0.223
- composite z-score [9]: 0.0016
- composite z-score [10]: -1.57
- composite z-score [11]: -0.997
- composite Z-score [12]: 0.547 (inactive)
- composite z-score [13]: -0.0971
- composite z-score [14]: -0.14
- composite z-score [15]: 0.862
- composite z-score [16]: 1.4
- composite z-score [17]: -0.39
- composite z-score [18]: 0.425
- composite z-score [19]: -0.773
- composite z-score [20]: -1.74

Structure (SMILES): CCC[C@@H]1C=C(C(=O)OCC)[C@H](c2ccccc2)N1S(=O)(=O)c1ccc(C)cc1
- composite z-score [1]: 1.04
- z-score [2]: -1.84
- composite z-score [3]: 1.06
- composite z-score [4]: 1.99
- composite z-score [5]: 0.409
- composite z-score [6]: 0.145
- composite z-score [7]: -0.195
- composite z-score [8]: -0.413
- composite z-score [9]: 1.69
- composite z-score [10]: 1.26
- composite z-score [11]: 0.854
- composite Z-score [12]: 0.142 (inactive)
- composite z-score [13]: 0.341
- composite z-score [14]: 0.273
- composite z-score [15]: 0.214
- composite z-score [16]: -0.0844
- composite z-score [17]: 1.29
- composite z-score [18]: 1.3
- composite z-score [19]: 0.0538
- composite z-score [20]: 1.11

Structure (SMILES): CCCCCN1CC=CC23O[C@@H]4C=CCOC(=O)[C@@H]4[C@H]2C(=O)N(CCCCCO)[C@@H]3C1=O (stereo not given in full)
- composite z-score [1]: -0.678
- z-score [2]: -0.0591
- composite z-score [3]: -1.19
- composite z-score [4]: -0.511
- composite z-score [5]: -0.177
- composite z-score [6]: -0.209
- composite z-score [7]: -0.0035
- composite z-score [8]: -0.223
- composite z-score [9]: 0.229
- composite z-score [10]: -0.724
- composite z-score [11]: 0.994
- composite Z-score [12]: 0.358 (inactive)
- composite z-score [13]: -0.137
- composite z-score [14]: -0.146
- composite z-score [15]: 0.854
- composite z-score [16]: 0.263
- composite z-score [17]: 0.0344
- composite z-score [18]: -0.172
- composite z-score [19]: -1.31
- composite z-score [20]: -0.56

Structure (SMILES): CC(C)C(=C=CC[C@@H](O)c1cccc(OCCO)c1)CCO
- composite z-score [1]: 0.217
- z-score [2]: 0.13
- composite z-score [3]: 0.0381
- composite z-score [4]: -0.203
- composite z-score [5]: -0.136
- composite z-score [6]: -0.154
- composite z-score [7]: -0.229
- composite z-score [8]: -0.273
- composite z-score [9]: 0.393
- composite z-score [10]: -0.529
- composite z-score [11]: 0.161
- composite Z-score [12]: -0.137 (inactive)
- composite z-score [13]: 0.0996
- composite z-score [14]: -0.0519
- composite z-score [15]: 0.705
- composite z-score [16]: 0.502
- composite z-score [17]: 0.0157
- composite z-score [18]: 0.0316
- composite z-score [19]: 0.55
- composite z-score [20]: -0.114

Structure (SMILES): COC(=O)C1(CC(C)C)C=C2C(=C(C(C)C)C(=O)C2C)CN1 (stereo not given)
- composite z-score [1]: -0.57
- z-score [2]: -0.193
- composite z-score [3]: -0.975
- composite z-score [4]: 0.228
- composite z-score [5]: 1.07
- composite z-score [6]: -0.0403
- composite z-score [7]: 0.171
- composite z-score [8]: 0.595
- composite z-score [9]: 0.187
- composite z-score [10]: -0.77
- composite z-score [11]: -0.597
- composite Z-score [12]: 0.116 (inactive)
- composite z-score [13]: -0.0043
- composite z-score [14]: -0.119
- composite z-score [15]: 0.539
- composite z-score [16]: 0.0678
- composite z-score [17]: -0.463
- composite z-score [18]: -0.923
- composite z-score [19]: -0.699
- composite z-score [20]: -2.07

Structure (SMILES): COC(=O)[C@@]1(Cc2ccc(OC)cc2)[C@@H]2[C@@H](CC(=O)[C@H]2CC(=O)C(=O)N2CCCC2)CN1C(=O)c1ccccc1
- composite z-score [1]: 0.43
- z-score [2]: -1.83
- composite z-score [3]: 0.352
- composite z-score [4]: 2.05
- composite z-score [5]: 1.02
- composite z-score [6]: 1.31
- composite z-score [7]: 2.68
- composite z-score [8]: 2.97
- composite z-score [9]: 2.12
- composite z-score [10]: 1.49
- composite z-score [11]: 0.979
- composite Z-score [12]: -0.766 (inactive)
- composite z-score [13]: 1.75
- composite z-score [14]: 1
- composite z-score [15]: 0.856
- composite z-score [16]: 3.45
- composite z-score [17]: 0.921
- composite z-score [18]: 1.09
- composite z-score [19]: 0.251
- composite z-score [20]: 1.18
